Source: PubChem BioAssay (Tox21)
“And” between values parts separate entries of the source, which are not always exact repeats. Equal values may be shown once. Results filed as inconclusive are left out. Where a call stands in place of a potency, no number is given. Some compounds were tested as several samples or in several runs, with calls that do not always agree. The source made the active and inactive calls. The call rests on the fitted dose curve; in most records, active means well fitted cell-killing curve with a large enough effect in the repeat runs; inconclusive means weak or mixed curves, or effect the other way; inactive means no such curve, though single readings can be large or run the other way.

experiment: qHTS assay to identify small molecule agonists of the farnesoid-X-receptor (FXR) signaling pathway - cell viability counter screen (AID 743218); details: FXR-bla HEK293T viability, CellTiter-Glo luminescence, 16 h; series mostly up to 62.6 µM; further: nearly all actives have a fitted effect of over 45% in size
Source text: U.S. Tox21 Program National Center for Advancing Translational Sciences [NCATS] NIH Chemical Genomics Center [NCGC] U.S. Environmental Protection Agency [EPA] National Institutes of Environmental Health Sciences [NIEHS] National Toxicology Program [NTP] U.S. Food and Drug Administration [FDA] Tox21 Assay Overview: The farnesoid-X-receptor (FXR), a nuclear hormone receptor, is highly expressed in liver, intestine, kidney and adrenal cortex. Natural ligands of FXR are the bile acids (Cholic acid, Chenodeoxy cholic acid etc). FXR is an important regulator of diverse metabolic pathways, including the bile acid homeostasis, lipid and glucose metabolisms. FXR regulates the expression of target genes by binding either as a monomer or as a heterodimer with the retinoid X receptor (RXR). Numerous studies have reported that FXR exerts protective function during cholestasis, diabetes, liver regeneration, and cancer. To identify compounds that activate FXR signaling, GeneBLAzer FXR-UAS-bla HEK 293T cell line (Invitrogen, Carlsbad, CA) containing a beta-lactamase reporter gene under the control of a UAS response element was used to screen the Tox21 10K compound library. The cytotoxicity of the Tox21 compound library against the FXR-bla cell line was tested in parallel by measuring the cell viability using CellTiter-Glo assay in the same wells.
Tox21 Assay Protocol Summary: FXR-bla cells were dispensed at 5000 cells/5uL/well in 1536-well black wall/clear bottom plates using a Multidrop Combi (Thermo Fisher Scientific, Waltham, MA) dispenser. After the assay plates were incubated at 37 C and 5% CO2 for 5 h, 23 nL of compounds dissolved in DMSO, positive controls or DMSO only was transferred to the assay plate by a Pintool station (Kalypsys, San Diego, CA). The assay plates were incubated at 37C for 16 h. After 1 uL of LiveBLAzerTM B/G FRET substrate was added using a Bioraptr Flying Reagent Dispenser (FRD) workstation (Beckman Coulter, Indianapolis, IN), the plates were incubated at room temperature for 2 h, and fluorescence intensity was measured by an Envision plate reader (PerkinElmer, Shelton, CT). For cell viability readout that measures cytotoxicity, 4uL/well of CellTiter-Glo reagent was added into the assay plates using a Bioraptr FRD. After 30 min incubation at room temperature, the luminescence intensity in the plates was measured using a ViewLux plate reader (PerkinElmer).
Potency means the concentration at half of the fitted maximal effect.

| Compound | Potency |
| --- | --- |
| CCCCCCCCCCCCCC[P+](CCCCCC)(CCCCCC)CCCCCC | 13.9 µM (active) and 24.7 µM (active) and inactive |
| CCC[N+]1(C)CCCCC1 | inactive |
| O=S(=O)(O)O | inactive |
| CC(=O)[O][Hg][c]1ccccc1 | 968 nM (active) and 871 nM (active) and 2.11 µM (active) |
| CCCC[n+]1ccccc1C | inactive |
| CN(C)[C@@H]1C(=O)C(C(N)=O)=C(O)[C@@]2(O)C(=O)C3=C(O)c4c(O)cccc4[C@@](C)(O)[C@H]3[C@H](O)[C@@H]12 | inactive |
| CC(=O)O | inactive |
| COc1ccc(N)cc1 | inactive |
| O=C(O)C(Cl)Cl | inactive |
| O=C(O)C(Cl)(Cl)Cl | inactive |
| CCCC[N+]1(C)CCCC1 | inactive |
| CCCCn1cc[n+](C)c1C | inactive |
| CCCC[N+]1(C)CCCCC1 | inactive |
| CCCCCCCCCCCCCCCCn1cc[n+](C)c1 | inactive and 44 µM (active) and 21.9 µM (active) |
| O=c1nc(O)n(Cl)c(=O)n1Cl | inactive |
| CCCCCCCCCCCCOS(=O)(=O)O | 49 µM (active) and 24.5 µM (active) and inactive |
| CCCCCCCCn1cc[n+](C)c1 | inactive |
| O=[N+]([O-])O | inactive |
| C[C@]12CCC(=O)C=C1CC[C@@H]1[C@@H]2CC[C@]2(C)C(=O)CC[C@@H]12 | inactive |
| N#CS | inactive |

| Compound | Potency |
| --- | --- |
| CCC(=O)C(CC(C)N(C)C)(c1ccccc1)c1ccccc1 (stereo not given) | inactive |
| CC[N+](CC)(CC)CC | inactive |
| Oc1ccccc1-c1ccccc1 | inactive |
| COCC(=O)N(c1c(C)cccc1C)C(C)C(=O)OC (stereo not given) | inactive |
| C1CCC(NC2CCCCC2)CC1 | inactive |
| CC(Cl)(Cl)C(=O)O | inactive |
| O=P1(N(CCCl)CCCl)NCCCO1 (stereo not given) | inactive |
| C=CCOC(Cn1ccnc1)c1ccc(Cl)cc1Cl (stereo not given) | inactive |
| CCCC[n+]1cccc(C)c1 | inactive |
| COc1ccccc1N | inactive |
| Nc1ccc(-c2ccc(N)cc2)cc1 | inactive |
| COP(=O)(OC)OC=C(Cl)Cl | inactive |
| Oc1cccc2cccnc12 | inactive and 949 nM (active) |
| C[N+](C)(C)Cc1ccccc1 | inactive |
| CCOP(=S)(OCC)Oc1ccc2c(C)c(Cl)c(=O)oc2c1 | inactive |
| Cc1cc(Cl)ccc1OCC(=O)O | inactive |
| CCCC[n+]1ccc(C)cc1 | inactive |
| CCC[N+]1(C)CCCC1 | inactive |
| Cc1cc(-c2ccc(N)c(C)c2)ccc1N | inactive |
| Nc1ccccc1 | inactive |
